Assay outcomes (PubChem)
Sampled rows, rich in hits. Any-hit rate of the full collection: about 3.3%.
GRIN3A LBD mod: modulators (binders) of human NR3A ligand-binding domain. NR3A LBD differential scanning fluorimetry, Tm shift; 0% = protein alone, 100% = glycine-bound protein. Tm shift relative to glycine control, % at 25 µM. 340,000 tested, 2.5% active. AID 1259313;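 active = melting temperature shift of at least 10% of the positive control shift, at one fixed dose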
UBC13 inh: human UBC13 polyubiquitination inhibition; P61088; UBC13 polyubiquitin chain formation, TR-FRET; inhibition, % at 20 µM; 330,000 tested, 0.47% active; AID 485273; in the data active = inhibition above about 45%, passing the limit was not always enough
sPLA2-III inh: Blocks human group III sPLA2 activity; Q9NZ20; QFRET BODIPY PC-A2 liposome hydrolysis, fluorescence; inhibition, % at 12.2 µM; 370,000 tested, 0.56% active;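 active = inhibition above mean plus 3 SD of compounds lying within the high and low control bounds, cut at about 19% in these data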
UBC9 SUMO inh: inhibitors of human SUMOylation (UBC9); P63279; HTRF SUMOylation assay, SAE1/SAE2 + UBC9, in vitro; inhibition, % at 35 µM; 290,000 tested, 0.36% active; in the data active = inhibition above about 50%, passing the limit was not always enough
Target sequence (P63279 whole entry, looked up): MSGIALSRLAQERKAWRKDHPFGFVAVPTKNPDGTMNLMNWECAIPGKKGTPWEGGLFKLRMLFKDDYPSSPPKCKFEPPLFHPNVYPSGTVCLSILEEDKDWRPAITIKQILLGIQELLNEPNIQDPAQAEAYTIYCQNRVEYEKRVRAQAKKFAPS
Hits are given with their value; . = inactive; / = no result shown.

SMILES | GRIN3A LBD mod | UBC13 inh | sPLA2-III inh | UBC9 SUMO inh
COC(=O)C[C@@H]1CC[C@@H]2[C@@H](COc3ccc(NC(=O)c4ccc(F)cc4)cc3C(=O)N2C)O1 | / | / | . | /
CCOC(=O)[C@]12CCCC=C1N(CCCOC)C(=O)[C@@H]2CC(=O)NCc1ccc(C)o1 | / | / | . | /
COC(=O)C1CN(Cc2ccccc2)CCS(=O)(=O)N1Cc1cn(Cc2ccc(Cl)cc2)nn1 (configuration not stated) | / | / | . | /
CCC(NC(=O)Cc1c(C)c2c(cc(C)c3c(C)c(C)oc32)oc1=O)C(=O)O (configuration not stated) | . | . | . | 54
O=C(NC(=S)Nc1ccc([N+](=O)[O-])cc1)c1ccco1 | / | / | . | /
Cc1ccc(NC(=O)Nc2ccc(F)cc2)cc1Cl | 28 | . | . | .
CCCC1=NN2C(=N)/C(=C\c3cc(C)n(-c4cccc(C)c4)c3C)C(=O)N=C2S1 | . | . | . | .
Cc1csc(NC(=O)Nc2ccc(Cl)cc2)n1 | 21 | . | . | .
CC(=O)Nc1cc2c(cc1[N+](=O)[O-])-c1ccccc1C2=NO | . | / | . | /
CCOc1ccc(Br)cc1S(=O)(=O)Nc1cccc(S(=O)(=O)N(C)c2ccccc2)c1 | 12 | . | . | .
CCOC(=O)c1cn(Cc2ccccc2)c2cc(C)nn2c1=O | 11 | . | . | .
N#Cc1c(NC(=S)NC(=O)Cc2cccs2)sc2c1CCCCC2 | 19.9 | . | . | .
CCOc1ccc(Br)cc1S(=O)(=O)Nc1ccc(C(=O)Nc2ccc(C)cc2)cc1 | 18 | . | . | .
Cc1cccc(C(=O)OCC(=O)N(C)CC(=O)Nc2ccc(Cl)c(C(F)(F)F)c2)c1 | 12 | . | . | /
COc1ccc2nc(NC(=O)c3ccc4ncsc4c3)sc2c1 | 26.3 | . | / | .
Cc1[nH]c2ccccc2c1C(=O)COC(=O)c1cccc(S(=O)(=O)N2CCCCC2)c1 | 21 | . | . | .
COc1ccc(NC(=O)COc2cc(C)cc(C)c2)cc1S(=O)(=O)N1CCCCC1 | 24 | . | . | /
COc1ccc2cc3cc(C(=O)NCCN4CCN(c5ccccc5F)CC4)oc3nc2c1 | . | . | . | .
CCCN(CC1CC1)c1c2c(nc3ncnn13)CCCC2 | / | / | . | /
COc1ccc2nc(NC(=O)c3cccs3)sc2c1 | 19.3 | . | . | .
O=C(NCCN1CCC(Cc2ccccc2)CC1)C1CCCN(S(=O)(=O)c2cccs2)C1 (configuration not stated) | / | / | . | /
CCCCCCNC(=O)c1c(N)[nH]c(C(=O)c2ccccc2)c1-c1ccc(O)cc1 | / | / | . | /
Nc1ccc(C(=O)N/N=C/c2cn(Cc3ccc(F)cc3)c3ccccc23)cc1 | 16 | . | . | .
CNC(=O)c1cccnc1Nc1cccc(C(F)(F)F)c1 | . | . | . | .
Cc1ccc(-c2c(C(=O)Nc3ccccc3C)c(C)[nH]c(=S)c2C#N)o1 | . | . | . | .
